{
  "source": "PubChem BioAssay AID526",
  "about": "(National Center for Advancing Translational Sciences (NCATS), 2006)",
  "note": "The whole screen tested about 67,000 compounds, of which fewer than 10 were called active. A selection follows. Values without a mark were called inactive. Calls follow the shape of the dose curve; as a rule, active = well fitted activation curve with a large enough effect (not every such curve was filed as active); inconclusive = small, poorly fitted or top-dose-only effect, or another doubt; inactive = no such curve, though single readings can be large or run the other way.",
  "data": [
    {"test": "Ubiquitin-GFP Assay", "settings": "Ubiquitin-GFP reporter cells, proteasome inhibition, GFP fluorescence, untreated = 0%, 10 µM MG-132 = 100%; series mostly up to 45.9 µM; activation (GFP accumulation): at the top concentration", "from_the_text": "NIH Chemical Genomics Center [NCGC]\nNIH Molecular Libraries Screening Centers Network [MLSCN]\nThe ubiquitin-proteasome pathway is present within all eukaryotic cells and plays roles in normal cellular functions and disease-related dysfunction. Proteins are tagged with a poly-ubiquitin chain that targets them for the proteasome, a multimeric protease, that degrades the protein into peptides and free ubiquitin. The proteasome has a key role in regulating cell cycle and growth and is known to control the levels of cyclins and CDK inhibitors as well as tumor suppressor proteins. Additionally, the activation of NF- B is controlled by ubiquitin-labeling and degradation of the inhibitory protein I B . […] With this in mind, proteasome inhibitors such as MG-132 and PS-341 have been used to inhibit tumor cell growth.\nA cellular assay for ubiquitin-proteasome function was used to find chemical probes of this pathway. The assay used an ubiquitin-GFP construct expressed in U2OS cells (BioImage). Under basal conditions little GFP can be detected as it is degraded by the proteasome. However, treatment of the cells with a proteasome inhibitor such as MG-132 results in a rise in GFP levels that can be detected in as little as four hours. We used the Acumen-Explorer laser plate cytometer having a 488 nm laser as an excitation light source to detect the GFP. Compounds were screened in 1536-well plates using qHTS with a concentration-titration series range that varied from 46 uM to 2.9 nM.\nNCGC Assay Protocol Summary:\nCells (U20S ps 2042) expressing ubiquitin (G76V-GFP) were maintained in DMEM with Glutamax-1 and high glucose, 10% FBS, 1% (v/v) penicillin-streptomycin, 0.5 mg/mL Geneticin (G418). The cells were seeded in 1536-well plates using a solenoid-based dispenser at 700 cells/5ul in DMEM medium with Glutamax-1 and high glucose containing 0.5% FBS, w/o phenol red, 25 mM HEPES. The plates were incubated at 37 °C/5% CO2 overnight. Then 23 nl of MG-132 in DMSO was added to the control wells at a final concentration of 10 uM. Next, 23 nL of library compounds in DMSO were added to the sample wells. The plates were incubated for 4 hrs at 37 °C/5% CO2. Following this incubation the plates were read on the Acumen using a cell object definition of 15 to 100 um in width and depth and a window of Total Intensity of between 77,200 and 2,720,000 FLU to enumerate GFP-expressing cells.\nThe %Activity was determined from the basal and MG-132 treated control wells. %Activity was determined by normalizing to the difference in signal between basal cells (0% Activity) and cells incubated with 10 uM of the proteasome inhibitor MG-132 (100% Activity). Concentration-response curves were fitted to the signals arising from the GFP fluorescence.\nAssay Protocol Summary Table\nSequence Parameter Value Description\n2. Time O/N 37C incubation\n4. Compound 23 nL Libraries (46 uM to 2.9 nM)\n5. Time 4 hr 37C incubation\n6. Detector Acumen Total Intensity, GFP fluorescence (488 ex/515 em)\nKeywords: NIH Roadmap, MLSCN, MLI, MLSMR, BioImage, proteasome, ubiquitin-GFP, qHTS, NCGC", "values": [
      {"compound": "Cc1cc(C(=O)O)c(S(C)(=O)=O)s1", "activation (GFP accumulation)": "4.58%"},
      {"compound": "CCn1nnc(NC(=O)c2cc(Cl)c(OC)c(Cl)c2)n1", "activation (GFP accumulation)": "-4.01%"},
      {"compound": "CCC(c1nnnn1C1CCCC1)N(Cc1cccs1)Cc1cc2cccc(C)c2[nH]c1=O", "note": "(stereo not drawn)", "activation (GFP accumulation)": "2.3%"},
      {"compound": "Cc1ccccc1CSc1nnc(-c2ccccn2)n1N", "activation (GFP accumulation)": "6.85%"},
      {"compound": "Cn1c(=O)c(CCc2ccccc2)nc2cnc(Nc3ccccc3)nc21", "activation (GFP accumulation)": "10%"},
      {"compound": "COc1ccccc1CN1CC2(CCN(S(=O)(=O)c3ccccc3)CC2)C1", "activation (GFP accumulation)": "-3.1%"},
      {"compound": "CC(C)(O/N=C(\\C(=O)N[C@@H]1C(=O)N2C(C(=O)[O-])=C(C[n+]3ccccc3)CS[C@@H]12)c1csc(N)n1)C(=O)O", "activation (GFP accumulation)": "-4.26% [at 20.5 µM]"},
      {"compound": "CCc1cc(Br)ccc1NC(=O)C1CCCO1", "note": "(stereo not drawn)", "activation (GFP accumulation)": "-1.25%"},
      {"compound": "O=C(O)c1c(Br)c(Br)c(Br)c(Br)c1C1c2ccc(O)cc2Oc2cc(O)ccc21", "activation (GFP accumulation)": "5.65% [at 9.17 µM]"},
      {"compound": "CS(=O)(=O)N1CCC2(CC1)CN(c1ccncc1)C2", "activation (GFP accumulation)": "1.35%"},
      {"compound": "NCC(=O)[C@@H](O)[C@H](O)[C@H](O)CO", "activation (GFP accumulation)": "1.45% [at 9.17 µM]"},
      {"compound": "O=C(c1ccco1)N1CCC[C@@]2(CCN(c3ccccc3)C2)C1", "activation (GFP accumulation)": "-4.44%"},
      {"compound": "Cc1ccc(-c2cc(C(F)(F)F)n3nc(C(=O)N4CCCC4)cc3n2)cc1", "activation (GFP accumulation)": "6.67% [at 9.17 µM]"},
      {"compound": "CC(C)CSC[C@@H]1O[C@H](n2cnc3c(N)nccc32)[C@H](O)[C@@H]1O", "activation (GFP accumulation)": "-1.11% [at 9.17 µM]"},
      {"compound": "O=C(Nc1nc2ccc(S(=O)(=O)N3CCCC3)cc2s1)C1CCCO1", "note": "(stereo not drawn)", "activation (GFP accumulation)": "5.33%"},
      {"compound": "O=C(Cn1ccc(=O)[nH]c1=O)Nc1ccc(C(=O)O)c(O)c1", "activation (GFP accumulation)": "-3.58% [at 9.17 µM]"},
      {"compound": "CNc1cc(-c2c(C)noc2C)ncn1", "activation (GFP accumulation)": "7.32%"},
      {"compound": "CCOC(=O)c1cc(C)sc1NC(=O)C1CCC1", "activation (GFP accumulation)": "2.63%"},
      {"compound": "CC(Sc1sc(=S)sc1SC(C)C(=O)O)C(=O)O", "note": "(stereo not drawn)", "activation (GFP accumulation)": "5.41%"},
      {"compound": "CCCOc1ccc(-c2nc(N)n[nH]2)cc1", "activation (GFP accumulation)": "-14.6%"},
      {"compound": "CC(C)NS(=O)(=O)c1ccc(CCC(=O)N2CCOCC2)cc1", "activation (GFP accumulation)": "2.5%"},
      {"compound": "CCOC(=O)c1sc(/N=C/Nc2nc(C)c(C(=O)OCC)s2)nc1C", "activation (GFP accumulation)": "1.72%"},
      {"compound": "CCCCCCCCCCCC(=O)O[C@H](CC(=O)O)C[N+](C)(C)C", "activation (GFP accumulation)": "-2.55%"},
      {"compound": "CC(=O)O[C@]1(C(C)=O)CC[C@@H]2[C@@H]3C=C(C)C4=CC(=O)CC[C@@]4(C)[C@H]3CC[C@]21C", "activation (GFP accumulation)": "1.15% [at 20.5 µM]"},
      {"compound": "CCCSC1=C(C#N)C(c2ccccc2C)C(C(=O)OC)C(=O)N1", "note": "(stereo not drawn)", "activation (GFP accumulation)": "-1.15%"},
      {"compound": "Nc1ccc2[nH]cc(CCC(=O)O)c2c1", "activation (GFP accumulation)": "-1.62% [at 9.17 µM]"},
      {"compound": "Cn1c(NC(=O)c2ccc3c(c2)OCO3)cc(=O)n(C)c1=O", "activation (GFP accumulation)": "-2.17%"},
      {"compound": "N#CCCn1c(=O)c(-c2cc(F)cc(F)c2)nc2cnc(Oc3ccccc3)nc21", "activation (GFP accumulation)": "-6%"},
      {"compound": "CCCCNc1nc(C)nc2c1nc(-c1ccccc1)n2CCCCN(CC)CC", "activation (GFP accumulation)": "16.4%"},
      {"compound": "Cc1ccc(N2CCN(S(=O)(=O)c3ccc(F)cc3)CC2)c(C)c1", "activation (GFP accumulation)": "-6.67%"},
      {"compound": "CN(Cc1ccco1)c1cc(-c2ccccc2C(F)(F)F)ncn1", "activation (GFP accumulation)": "-2.57%"},
      {"compound": "COCCn1c(=O)c(CCc2ccccc2)nc2cnc(N3CCNCC3)nc21", "activation (GFP accumulation)": "9.28%"},
      {"compound": "CCCCN(CCCC)C(=O)CCS(=O)(=O)c1ccc2c(c1)n(C)c(=O)c(=O)n2C", "activation (GFP accumulation)": "-6.4%"},
      {"compound": "COc1cccc(-c2cc(NCCc3c[nH]c4ccc(OC)cc34)ncn2)c1", "activation (GFP accumulation)": "-1.75%"},
      {"compound": "Cc1ccccc1N1CCN(S(=O)(=O)C[C@@]23CC[C@H](C[C@H]2NC(=O)[C@@H](N)CCS(C)(=O)=O)C3(C)C)CC1", "activation (GFP accumulation)": "-0.202%"},
      {"compound": "O=C(C1CCN(S(=O)(=O)c2cnc[nH]2)CC1)N1CCN(Cc2ccc3c(c2)OCO3)CC1", "activation (GFP accumulation)": "9.52%"},
      {"compound": "Nc1cc(OC(=O)c2ccccc2Br)nn1S(=O)(=O)c1ccccc1", "activation (GFP accumulation)": "-17.3%"},
      {"compound": "CN1[C@@H]2CC[C@H]1CC(NC(=O)c1nn(C)c3ccccc13)C2", "note": "(stereo partly drawn)", "activation (GFP accumulation)": "-8.43%"},
      {"compound": "O=C(/C=N/O)Nc1ccccc1", "activation (GFP accumulation)": "-1.72%"},
      {"compound": "CCOc1ccccc1-n1c(SCC(=O)N2CCCC2)nnc1-c1ccoc1C", "activation (GFP accumulation)": "4.13%"},
      {"compound": "CN1CCN(c2ncncc2-c2ccc(C(=O)N(C)C)cc2)CC1", "activation (GFP accumulation)": "-6.06%"},
      {"compound": "O=C(c1cc(C(F)(F)F)cc(C(F)(F)F)c1)N1CCC2(CCCN(c3ccccn3)C2)CC1", "activation (GFP accumulation)": "-3.52%"},
      {"compound": "COC(=O)Nc1nc2ccc(Sc3ccccc3)cc2[nH]1", "activation (GFP accumulation)": "-2.7% [at 20.5 µM]"},
      {"compound": "CCOC(=O)C1CCN(C(=O)COc2cc(C)c(Br)c(C)c2)CC1", "activation (GFP accumulation)": "1.64%"},
      {"compound": "COCCn1c(=O)c(C)nc2cnc(N(C)C)nc21", "activation (GFP accumulation)": "0.246%"},
      {"compound": "Cc1ccc(S(=O)(=O)c2nc(NCCCn3ccnc3)sc2Cl)cc1", "activation (GFP accumulation)": "-1.98%"},
      {"compound": "COc1ccccc1-c1cc(NCc2cccs2)ncn1", "activation (GFP accumulation)": "-4.8%"},
      {"compound": "Cc1c(NC(=O)c2cccnc2)c(=O)n(-c2ccccc2)n1C", "activation (GFP accumulation)": "4.26% [at 20.5 µM]"},
      {"compound": "COc1cccc(N2C(=O)CC(N3CCN(S(=O)(=O)c4ccccc4)CC3)C2=O)c1", "note": "(stereo not drawn)", "activation (GFP accumulation)": "-2.38%"},
      {"compound": "Cc1cc(C(F)(F)F)nn1CC(=O)N1CCCC1", "activation (GFP accumulation)": "0.102%"},
      {"compound": "CC(=O)N1CCC2(CCCN(Cc3ccc(C#N)cc3)C2)CC1", "activation (GFP accumulation)": "-2.4%"},
      {"compound": "CC(NC(=O)c1cc(-c2ccccc2)on1)c1ccccc1", "note": "(stereo not drawn)", "activation (GFP accumulation)": "-6.8%"},
      {"compound": "N#CCCn1cnc2ccccc21", "activation (GFP accumulation)": "-0.926%"}
    ]}
  ]
}
